Bioassay records deposited in PubChem by National Center for Advancing Translational Sciences (NCATS).
Abeta rescue = qHTS for compounds that reverse cellular toxicity of Amyloid beta (A-beta) peptide in yeast: Primary Screen | Potency, µM (series often up to 46.1 µM), usual class: activators | yeast expressing A-beta42, growth rescue, OD600, 48 h; response scale: 0% DMSO, 100% iron-clioquinol control | 410,000 tested, 0.063% active | AID 1347071, 2019; note: nearly all actives have a fitted effect of over 55% in size
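Growth rescue measured by 600 nm absorbance after 48 h yeast culture at 30 C with compound. Values normalized between DMSO and an equimolar ferric chloride plus clioquinol control.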
aSyn rescue = qHTS of alpha-syn Inhibitors | Yeast expressing alpha-synuclein, growth rescue, BacTiter-Glo, 24 h | Potency, µM (series often up to 46.1 µM), inactives show at the highest dose growth rescue (activation), actives largely listed as activators | 370,000 tested, 0.14% active; note: % of control where 0% means no effect; nearly all actives have a fitted effect of over 65% in size
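Readout is rescue of growth in alpha-synuclein-expressing yeast, so inhibitors of toxicity appear as activators. Growth after 24 hr at 30 deg C in galactose medium is quantified by luminescence.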
TDP-43 yeast inh = qHTS of TDP-43 Inhibitors | 410,000 tested, 1.8% active | TDP-43 expressing yeast growth rescue, BacTiter-Glo, 24 h | AID 652104, 2013 | Potency, µM (highest dose often 46.1 µM), for the others: at the top dose growth rescue (activation), actives largely listed as activators; note: % of control where 0% means no effect; nearly all actives have a fitted effect of over 50% in size
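Growth rescue of TDP-43-toxic yeast measured as ATP luminescence (BacTiter-Glo). Cells grown to mid-log in raffinose, induced in galactose at OD600=0.02, exposed to compound 24 hr at 30 deg C.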
FUS suppressor = qHTS for Suppressors of FUS Proteinopathy: Primary screen using FUS-linked yeast assay; AID 1347120, 2019; 390,000 tested, 0.24% active; Potency, µM (titrated, usually from 76.6 µM), usual class: activators; S. cerevisiae FUS-expressing, growth rescue, OD600, 24 h;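 note: plate controls were DMSO vehicle for no effect and reference control for full effect; nearly all actives have a fitted effect of over 55% in size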
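Cultures pregrown in 2.5% raffinose medium are shifted to minimal medium containing 2% galactose to express toxic FUS. Compounds are tested at several concentrations. After 24hr at 30C, growth is quantified at 600 nm absorbance.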
An asterisk follows results filed as active; i = inactive; ? = inconclusive; nt = not tested or not shown. This is a sample that favours compounds with a hit; in the whole collection about 2.1% have one here. Calls come from the whole dose curve; as a rule, active = well fitted curve in the direction sought with a large enough effect; inconclusive = small, poorly fitted or top-dose-only effect, or another doubt; inactive = no such curve, though single readings can be large; an effect the other way counts as inactive or inconclusive. Potency is the fitted concentration of half-maximal effect.

SMILES	Abeta rescue	aSyn rescue	TDP-43 yeast inh	FUS suppressor
CN1CCCN(C(=O)C2CCCN(C(=O)c3ccc4c(c3)NC(=O)CS4)C2)CC1 (configuration not stated)	nt	nt	nt	i
COc1ccc(NC(=O)CCCn2nc(C)c3sc4ccccc4c3c2=O)cc1	i	nt	11.4%	i
S=C(NCc1ccco1)N1CCN(c2cccc(Cl)c2)CC1	12.6µM*	0.5%	22.6%	i
C=CCc1cccc(/C=N/NC(=O)CNc2ccccc2OC)c1O	i	8.6%	11.2µM*	i
CN(CC(=O)Nc1cccc(F)c1)C(=O)c1sccc1-c1ccccc1	i	0.4%	14.2%	i
COc1ccc2c(c1)-c1nc(NC(=O)c3cccs3)sc1CC2	i	-1.9%	17.8µM*	?
CN1CCOc2cc(S(=O)(=O)N3CCN(c4nc(-c5cccs5)nc5ccccc45)CC3)ccc21	nt	-7.4%	nt	nt
CC1CC2(C)CC(C)C1(COC(=O)Nc1ccccc1)CO2 (configuration not stated)	i	0.6%	35.5µM*	i
CCCCCn1cc2c(c1-c1ccccc1Br)c(=O)n(C)c(=O)n2C	i	nt	17.8µM*	i
COc1cc2c(cc1OC)CN(C(=O)c1cccc([N+](=O)[O-])c1)CC2	i	?	22.4µM*	i
COc1ccc(/C=C/c2nccc3ccccc23)cc1OC	nt	1.4%	nt	nt
CCC(C)NC(=O)CNc1nnnn1-c1ccccc1 (configuration not stated)	nt	nt	nt	i
O=C(Nc1nnc(-c2ccc(Cl)cc2)o1)Nc1ccccc1Cl	i	1.0%	22.8%	i
CCc1ccc(N(CC)C(=O)Cc2c(C(=O)O)n(C)c3ccccc23)cc1	i	-10.8%	28.2µM*	i
O=c1c2ccccc2nnn1Cc1ccccc1	i	8.9%	17.8µM*	i
O=S1(=O)Nc2c(cc(Cl)c3ccc(Cl)nc23)-c2ccccc21	nt	-19.3%	nt	nt
COc1ccc(-n2c(COc3ccc(Cl)cc3)nnc2SCC(=O)Nc2ccc3c(c2)OCO3)cc1	nt	nt	nt	i
Cc1oc2c(c1C(=O)N1CCC(C)CC1)C(=O)c1ccccc1C2=O	i	7.8%	12.6µM*	i
CC(OC(=O)c1ccc(NS(=O)(=O)c2cccs2)cc1)C(=O)N(C)C1CCCCC1 (configuration not stated)	i	-3.0%	-5.8%	31.6µM*
COc1ccccc1NCC(O)COc1ccc(C(C)(C)C)cc1 (configuration not stated)	i	?	-26.7%	?
COC(=O)c1ccccc1NC(=O)NCC1CCN(Cc2ccc(OC)cc2)CC1	nt	nt	nt	i
C/C(C=NNC(=O)CSc1nnc(-c2ccc(Cl)cc2)n1-c1ccccc1)=C\c1ccccc1	nt	nt	nt	i
CCOc1ccc(OCCN2C(=O)NC3(CCCc4ccccc43)C2=O)cc1 (configuration not stated)	i	4.9%	35.5µM*	i
CC(C)C[C@H]1COc2cc(N3CCCC3)ccc2S(=O)(=O)N1C	nt	nt	nt	i
Cc1cc(C)cc(OCC(=O)Nc2nc(-c3ccccn3)cs2)c1	i	1.9%	12.6%	i
SMILES	Abeta rescue	aSyn rescue	TDP-43 yeast inh	FUS suppressor
COC(=O)C1CN(Cc2ccc(F)cc2)CCS(=O)(=O)N1Cc1ccc(OC)cc1 (configuration not stated)	nt	nt	nt	i
COCCCNC(=O)/C=C/c1ccc(Cl)cc1Cl	i	0.2%	14.1µM*	i
Cc1cc(N2CCOCC2)nc(SCc2ccc(Cl)cc2Cl)n1	i	-5.9%	35.5µM*	?
COc1ccc(C(=O)NCCN2C(=O)C3C4C=CC(C4)C3C2=O)cc1OC (configuration not stated)	nt	nt	nt	i
O=C(/C=C/c1cccc([N+](=O)[O-])c1)c1ccco1	i	12.2%	6.31µM*	i
COc1ccc(NC(=O)N2CCC(c3nc4ccc(Cl)cc4[nH]3)CC2)cc1OC	nt	nt	nt	i
NC(=O)CSc1nc2scc(-c3ccco3)c2c(=O)n1-c1ccccc1	i	-0.6%	1.6%	22.4µM*
COCCNc1nc2cc(-c3ccccc3)sc2c(=O)n1C	i	11.4%	20µM*	i
Cn1c(=O)c2sccc2n2c(CCCC(=O)Nc3ccc(Oc4ccc(Cl)cc4)cc3)nnc12	i	nt	10.7%	i
O=C1c2cccnc2C(=O)N1Cc1ccccc1	i	-0.9%	15.9%	i
O=C(c1ccc2ncsc2c1)N1CCN(c2cccc(C(F)(F)F)c2)CC1	17.8µM*	-1.9%	0.0%	?
CC(C)CCNC(=O)Cn1c(SCc2cccc(F)c2)nc2ccncc21	nt	0.4%	nt	nt
COc1ccc(-n2c(SCC(=O)N(CC(C)C)CC(C)C)nnc2-c2ccncc2)cc1	nt	nt	nt	i
Nc1nc(-c2ccc(Br)s2)c(Br)s1	i	4.2%	11.2µM*	i
CCOc1cccc(C(=O)NC(=S)Nc2cccc(C)c2)c1	?	-21.6%	35.5µM*	i
OC(c1ccc(F)c(F)c1)c1nc(-c2ccc3c(c2)OCO3)cs1 (configuration not stated)	i	?	22.4µM*	i
Cc1ccccc1CNC(=O)CCC(=O)N1CCSc2ccccc21	i	nt	24.3%	i
CC(C)(C)C(=O)OC12CCCN(C1)/C(=C/c1ccc(C#N)cc1)C2 (configuration not stated)	nt	nt	nt	i
COc1cc(O)c([C@@H](CC(=O)N2CC(C)CC(C)C2)c2ccc3c(c2)OCO3)c(OC)c1 (some centres not stated)	nt	nt	nt	25.1µM*
COc1cc2c(cc1OC)CN(C(=O)c1ccc(Br)o1)CC2	i	4.7%	15.8µM*	i
O=C(Nc1nc(-c2cccs2)c(C(=O)C(F)(F)F)s1)c1ccco1	i	5.9%	14.1µM*	i
COCCNC(=O)c1cc(-c2ccccc2)nn1CC1CC(c2cccc([N+](=O)[O-])c2)=NO1 (configuration not stated)	i	-19.3%	14.6%	i
Cc1ccc(S(=O)(=O)n2c(=O)oc3ccccc32)cc1	i	11.2%	8.91µM*	i
O=C(CCSCc1cccc(Cl)c1)NCc1ccc(F)cc1Cl	?	nt	22.4µM*	i
Cc1ccc(S(=O)(=O)N2CCN(C(=O)c3ccc(COc4ccccc4)o3)CC2)cc1	i	-3.1%	19.8%	i
CC1(C(=O)Nc2ccc(Cl)c(Cl)c2)CCN1Cc1ccccc1OC(F)F (configuration not stated)	i	-35.6%	22.4µM*	i
CCOC(=O)c1ccc(S(=O)(=O)n2c(=O)oc3ccccc32)cc1	i	1.8%	24.4%	i
CC(=O)NC(C)(c1ccccc1)c1nc(-c2csc3ccccc23)cs1 (configuration not stated)	i	7.5%	35.5µM*	?
